HepG2 viability: qHTS for Inhibitors of TGF-b: Cytotox Counterscreen; Potency, µM (top dose mostly 46.1 µM), usual class: cytotoxic; AID 588856, 2011; 0.76% of 410,000 active; HepG2 CAGA-GFP viability, ATP luminescence, 18 h
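HepG2 CAGA-GFP cells (1000/well, DMEM with 1% FBS) received compound, then TGF-beta at 500 pg/mL final, and were incubated 18 hours at 37 degrees C. Viability was read by CellTiter-Glo luminescence. Media-only wells were set as complete cell-killing and DMSO as no toxicity.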
VP16 counter: VP16 counterscreen qHTS for inhibitors of ROR gamma transcriptional activity; Drosophila S2 Gal4-VP16 UAS-luciferase, luminescence, 20 h; Potency, µM (titrated, usually from 53.6 µM), hits mostly inhibitors; 3.5% of 310,000 active;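 further: Gal4-VP16 expression switched on by copper sulfate through the metallothionein promoter; nearly all actives have a fitted effect of over 50% in size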
RORgamma inh: qHTS for inhibitors of ROR gamma transcriptional activity; Nuclear receptor ROR-gamma (Mus musculus), P51450; Drosophila S2 Gal4-RORgamma UAS-luciferase reporter, 20 h; Potency, µM (titrated, usually from 53.6 µM), usual class: inhibitors; 5.4% of 310,000 active; AID 2551, 2010; further: nearly all actives have a fitted effect of over 60% in size
Target sequence (P51450 whole entry, looked up, the tested form may be a part): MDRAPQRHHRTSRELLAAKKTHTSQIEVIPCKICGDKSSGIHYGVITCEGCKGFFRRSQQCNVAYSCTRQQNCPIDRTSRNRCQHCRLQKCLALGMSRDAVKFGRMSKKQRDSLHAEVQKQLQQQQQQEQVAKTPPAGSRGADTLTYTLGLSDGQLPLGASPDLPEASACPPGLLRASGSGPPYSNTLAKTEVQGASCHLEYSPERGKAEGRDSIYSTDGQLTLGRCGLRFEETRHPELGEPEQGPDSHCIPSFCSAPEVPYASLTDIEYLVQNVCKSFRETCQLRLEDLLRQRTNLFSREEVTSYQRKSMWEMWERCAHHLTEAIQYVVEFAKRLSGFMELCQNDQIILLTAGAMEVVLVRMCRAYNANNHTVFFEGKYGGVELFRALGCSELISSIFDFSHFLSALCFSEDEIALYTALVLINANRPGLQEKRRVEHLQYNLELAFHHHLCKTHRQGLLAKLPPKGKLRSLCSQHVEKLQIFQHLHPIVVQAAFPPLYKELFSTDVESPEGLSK
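Luminescence from a UAS-regulated Photinus luciferase reporter in stably transfected Drosophila Schneider cells is measured; decreased signal marks ROR gamma inhibition. Fusion expression is induced by 700 uM copper sulfate for 20 hr.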
TGFb inhibitor: qHTS for Inhibitors of TGF-b | HepG2 CAGA-GFP TGF-b/SMAD3 reporter, GFP fluorescence, 18 h; TGF-beta stimulated, 500 pg/mL final | Potency, µM (titrated, usually from 46.1 µM), hits mostly inhibitors | 1.2% of 410,000 active | AID 588855, 2011; further: nearly all actives have a fitted effect of over 65% in size
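Per well, imaged GFP fluorescence of HEPG2 CAGA-GFP cells gives the signal; cells get compound, then TGF-beta (500 pg/mL final), 18 h at 37 degrees C; %Activity versus -TGF-beta and +DMSO controls.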
S2 tox: Viability Counterscreen for Primary qHTS for Inhibitors of ATXN expression; 0.49% of 400,000 active; S2 cells (HEK-293 line with an ATXN2-luciferase reporter) viability, CellTiter-Fluor protease fluorescence, 24 h; Potency, µM (series often up to 56.7 µM), most hits filed as cytotoxic; further: nearly all actives have a fitted effect of over 40% in size
ATXN2 expr inh: Primary qHTS for Inhibitors of ATXN expression; AID 1745845, 2022; Potency, µM (titrated, usually from 57 µM), hits mostly inhibitors; HEK-293 ATXN2-luciferase reporter, luminescence, 24 h; 0.72% of 360,000 active; further: nearly all actives have a fitted effect of over 55% in size
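qHTS (up to 57 uM final) was run with 24 h compound exposure of reporter cells at 37 °C. Each well was multiplexed: SteadyGlo luminescence measured ATXN2-luciferase expression after a fluorogenic Gly-Phe-AFC viability readout (25 uM final).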
Of the large screens only hits and unclear results are named; the others gave an inactive call; ! = not confirmed by another sample. An excerpt weighted towards active compounds, which were near 6.1% of everything screened. The call rests on the fitted dose curve; in most records, active means well fitted curve in the direction sought with a large enough effect; inconclusive means small, poorly fitted or top-dose-only effect, or another doubt; inactive means no such curve, though single readings can be large; an effect the other way counts as inactive or inconclusive.

OCCN1C[C@H](O)[C@@H](O)[C@H](O)[C@@H]1CO	none (no result: HepG2 viability, VP16 counter, RORgamma inh, TGFb inhibitor, S2 tox)
CCOc1ccc(N2CC(NC(=O)c3ccc4c(c3)OCO4)CC2=O)cc1 (centres undefined)	none (no result: VP16 counter, RORgamma inh, S2 tox, ATXN2 expr inh)
Cc1ccc(CNC(=O)c2ccc3c(c2)N(Cc2ccccc2Cl)C(=O)CS3)cc1	S2 tox inconclusive (no result: VP16 counter, RORgamma inh)
CCc1nc2ccc(C(=O)Nc3cc(-c4ccccc4)ccc3OC)cn2c1N(CCN(C)C)CC1CC1	TGFb inhibitor inconclusive, S2 tox 28µM, ATXN2 expr inh inconclusive (no result: VP16 counter, RORgamma inh)
C/C(O)=C(/C#N)c1nc2ccccc2[nH]1	VP16 counter inconclusive, RORgamma inh 7.94µM
Cc1cccc(C)c1NC(=O)CN1CCCCCC1	none (no result: HepG2 viability, TGFb inhibitor)
CC(c1nc2ccccc2n1Cc1ccccc1)N1CCCCC1 (centres undefined)	VP16 counter inconclusive, RORgamma inh 14µM
Cc1onc(-c2c(F)cccc2Cl)c1C(=O)Nc1cccc2nsnc12	none
COc1ccc(N2C(=O)CC(Nc3ccc(C(=O)O)cc3)C2=O)cc1OC (centres undefined)	none (no result: S2 tox)
S=c1nc(-c2ccccc2)n(Cc2ccco2)c2c1CCCC2	VP16 counter inconclusive, RORgamma inh 18µM (no result: HepG2 viability, TGFb inhibitor, S2 tox, ATXN2 expr inh)
Cc1ccc(C(=O)NC(=S)N2CCN(C)CC2)cc1	HepG2 viability 10µM, VP16 counter 7.1µM
COc1ccc(C(=O)C[n+]2cc(Br)cc(Br)c2)cc1	none (no result: VP16 counter, RORgamma inh, S2 tox, ATXN2 expr inh)
CN1C/C(=C/c2cccnc2)C(=O)/C(=C/c2cccnc2)C1	VP16 counter 2.8µM, RORgamma inh 5.6µM, TGFb inhibitor 2.8µM, S2 tox inconclusive, ATXN2 expr inh 20µM
O=C(NC(=S)NCCN1CCOCC1)c1cccc(Cl)c1	VP16 counter inconclusive, RORgamma inh 11µM
CCn1ccc2cc(S(=O)(=O)N3CCC(C(=O)NCC(C)c4ccccc4)CC3)ccc21 (centres undefined)	TGFb inhibitor inconclusive (no result: VP16 counter, RORgamma inh)
Cc1cc(C)c2sc(NNC(=O)C3COc4ccccc4O3)nc2c1 (centres undefined)	VP16 counter 18µM, RORgamma inh 2.8µM, TGFb inhibitor inconclusive, ATXN2 expr inh inconclusive
Cc1ccc(Cn2nc(C)c(NC(=O)c3cc(-c4ccc5c(c4)OCO5)on3)c2C)cc1	HepG2 viability 11.2µM, VP16 counter inconclusive, RORgamma inh inconclusive, S2 tox inconclusive, ATXN2 expr inh inconclusive
COc1ccc(NC(=O)c2ccc3[nH]c(C)cc(=O)c3c2)cc1	none (no result: VP16 counter, RORgamma inh)
COc1ccc(/C(C)=N/NC(=S)NCCc2ccccc2)c(O)c1	VP16 counter 7.1µM, RORgamma inh 5µM, TGFb inhibitor inconclusive
Cc1ccc(N2CC(NC(=O)CCc3ccccc3)CC2=O)cc1C (centres undefined)	none (no result: VP16 counter, RORgamma inh, S2 tox, ATXN2 expr inh)
C(=N\Nc1nc(-c2ccccc2)cs1)/c1ccco1	VP16 counter inconclusive, RORgamma inh inconclusive
O=c1c2cc(NC(=S)NCCCN3CCC(Cc4ccccc4)CC3)ccc2nc2n1CCCCC2	HepG2 viability 15.8µM, TGFb inhibitor inconclusive
Cc1nc(N/N=C\c2ccc3c(c2)OCO3)sc1C	VP16 counter inconclusive
O=C(O)c1cn(C2CC2)c2cc(Cl)c(F)cc2c1=O	none (no result: HepG2 viability, VP16 counter, RORgamma inh, TGFb inhibitor)
CC(C)N1C/C(=C/c2ccsc2)C(=O)/C(=C/c2ccsc2)C1	VP16 counter inconclusive, RORgamma inh inconclusive, TGFb inhibitor 7.9µM, ATXN2 expr inh inconclusive (no result: S2 tox)
C/C(CC(=O)Nc1cccc(Br)c1)=N\NC(=O)c1ccc(O)cc1O	VP16 counter inconclusive, RORgamma inh 0.891µM
Cc1ccc(-c2nnc3ccccc3c2C(=O)Nc2cccc(Cl)c2)cc1	none (no result: VP16 counter, RORgamma inh, S2 tox, ATXN2 expr inh)
CCc1cc(C(=O)c2ccc(C)cc2)c(NC(=O)CCl)s1	ATXN2 expr inh inconclusive (no result: S2 tox)
CCOC(=O)c1c(NC(=O)/C=C/c2ccc(C)cc2)sc2c1CCCC2	none (no result: VP16 counter, RORgamma inh)
CCC/C=N/NC(=O)c1cc(Br)ccc1O	VP16 counter inconclusive, RORgamma inh 11.2µM
Oc1ccc(CNc2ccccc2F)c2cccnc12	VP16 counter inconclusive, RORgamma inh 10µM, TGFb inhibitor 7.08µM, S2 tox 11.2µM!, ATXN2 expr inh 17.8µM!
COc1ccccc1N1CCN(C(=O)c2nn(-c3ccc(C)cc3)c(=O)n(C)c2=O)CC1	none (no result: VP16 counter, RORgamma inh)
C=CCn1c(SCc2ccccc2C#N)nnc1-c1cc(Br)ccc1O	VP16 counter 25µM, RORgamma inh 18µM
S=C(NCCSCc1c(Cl)cccc1Cl)Nc1ccccc1	VP16 counter 5µM, RORgamma inh 2µM, TGFb inhibitor inconclusive
CC1CN(c2ccc([N+](=O)[O-])c(NCCOc3ccccc3)c2)CC(C)N1 (centres undefined)	TGFb inhibitor inconclusive, S2 tox inconclusive, ATXN2 expr inh inconclusive
CO[C@H]1C=CO[C@@]2(C)Oc3c(C)c(O)c4c(O)c(c(C=NN5CCN(C)CC5)c(O)c4c3C2=O)NC(=O)C(C)=CC=C[C@H](C)[C@H](O)[C@@H](C)[C@@H](O)[C@@H](C)[C@H](OC(C)=O)[C@H]1C	none (no result: HepG2 viability, VP16 counter, RORgamma inh, TGFb inhibitor, S2 tox)
COc1ccc(C(=O)/C=C/Sc2nc3ccccc3o2)cc1	HepG2 viability 18µM, RORgamma inh inconclusive, TGFb inhibitor 10µM, ATXN2 expr inh inconclusive (no result: S2 tox)
C=CCn1c(-c2ccccc2)nc(=S)c2c1CCCC2	none
CC(C)N1C/C(=C/c2cccnc2)C(=O)/C(=C/c2cccnc2)C1	VP16 counter inconclusive, RORgamma inh inconclusive, TGFb inhibitor 7.1µM, S2 tox inconclusive
CC(=O)Nc1ccc(NC(=O)COc2c(C)cc(Br)cc2C)cc1	none
COC1CCC(C(=O)c2ccc3nc4c(cc3c2)CCCO4)CC1 (centres undefined)	ATXN2 expr inh 30.6µM (no result: HepG2 viability, TGFb inhibitor, S2 tox)
Cc1csc(NC(=O)C(NS(=O)(=O)c2ccc(Br)s2)c2ccccc2)n1 (centres undefined)	VP16 counter inconclusive, RORgamma inh 13µM
CC(=O)C1=C(C)NC(SCC(=O)c2ccc(Cl)cc2Cl)=C(C#N)C1c1ccco1 (centres undefined)	VP16 counter 4.47µM, RORgamma inh inconclusive, TGFb inhibitor inconclusive
Cc1cc(NC(=O)c2sccc2C)n(-c2nc3ccccc3[nH]2)n1	VP16 counter 3.5µM, RORgamma inh 1µM, TGFb inhibitor inconclusive, S2 tox inconclusive, ATXN2 expr inh inconclusive
CC[C@H](C)[C@@H](CN[C@H](C)CNC)NCCC(c1ccccc1)c1ccccc1	HepG2 viability 22µM, RORgamma inh inconclusive, TGFb inhibitor inconclusive, S2 tox 32µM, ATXN2 expr inh inconclusive
CCC(C(=O)N1CCN(c2cc(Cl)ccc2C)CC1)n1nc(C)c2sc3ccccc3c2c1=O (centres undefined)	none (no result: VP16 counter, RORgamma inh, S2 tox, ATXN2 expr inh)
CCN(c1ccccc1)S(=O)(=O)c1cc(C(=O)Nc2ccc(F)c(F)c2)ccc1F	VP16 counter inconclusive, RORgamma inh inconclusive, TGFb inhibitor 11.2µM, S2 tox inconclusive, ATXN2 expr inh inconclusive
